In PubChem BioAssay AID2501 (Southern Research Specialized Biocontainment Screening …, 2010):
The campaign covered roughly 2,200 compounds. About 1,200 (55%) were called active. Cut-off not given; nearly all actives show IC50 up to about 92 µM. So high a share suggests a set chosen from earlier hits. The list shows a part of the results.

Assay: counter assay for TAg ATPase ADP read-out – biochemical, ADP-Hunter, fluorescence, counter-screen (AID 2501);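 further: purified T antigen ATPase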
Settings: series mostly up to 100 µM

SMILES | IC50
C/C(=N/NC(N)=S)c1cc2ccc(O)cc2oc1=O | 25.3 µM (active)
CC(C)Nc1nc(Cl)nc(Nc2ccccc2)n1 | inactive
Cc1ccccc1NC(=O)CSc1nnc(-c2ccco2)c(-c2ccco2)n1 | inactive
O=C(c1cc(F)ccc1F)C1CCCN(C(=O)c2ccc(F)cc2Cl)C1 (stereo unspecified) | inactive
CN(C(=S)Nc1cccnc1)c1ccc(O)cc1 | 40.6 µM (active)
CCOc1cc2[nH]c(=O)n(Cc3ccc(C(=O)NCCCN4CCCC4=O)cc3)c(=O)c2cc1OCC | inactive
CCOC(=O)c1ccc(-c2c(-c3ccc4c(c3)OCO4)noc2-c2ccsc2)cc1F | inactive
CCOC(=O)N1CCN(c2cc(NCCC(=O)O)c3c4c(onc24)-c2ccccc2C3=O)CC1 | 8.63 µM (active)
CN(C)c1ccc(NC(=O)c2ccc3nc[nH]c3c2)cc1 | 3.67 µM (active)
CCN1/C(=C/C=C/c2sc3ccccc3[n+]2CC)Sc2ccccc21 | inactive
Nc1ccc(Sc2ccccc2CC(=O)O)cc1 | 16.9 µM (active)
Cc1nnc(NC(=O)c2cc(-c3ccco3)nc3ccccc23)s1 | inactive
O=c1ccc2cc(O)c(O)cc2o1 | 11.3 µM (active)
COc1ccc2nc(COC(=O)c3cccs3)c(C(C)=O)[n+]([O-])c2c1 | inactive
O=C(NN1C(=O)/C(=C/C=C/c2ccco2)SC1=S)c1ccccc1O | inactive
CN(C(=O)COC(=O)CNC(=O)CNC(=O)c1ccc(Cl)cc1Cl)c1ccccc1 | inactive
CN(C)c1ccc(NC(=O)c2ccc(N3CCOCC3)nc2)cc1 | 3.34 µM (active)
Cc1c(N=C2C=C(Br)C(=O)C(Br)=C2)c(=O)n(-c2ccccc2)n1C | 50.9 µM (active)
Cn1c(=O)c2c([nH]c(=S)n2Cc2ccc(Cl)cc2)n(C)c1=O | 16 µM (active)
Cc1ccc(S(=O)(=O)/N=C2/NC(=O)/C(=C\c3ccco3)S2)cc1 | inactive
Oc1cccc(/C=N/NC(=S)Nc2cccnc2)c1O | 8.21 µM (active)
Oc1ccc(/C=N/NC(=S)Nc2cccnc2)cc1 | 0.9 µM (active)
Nc1nc(Sc2c([N+](=O)[O-])cc(C(F)(F)F)cc2[N+](=O)[O-])n[nH]1 | inactive
CN1CCc2cccc3c2[C@@H]1Cc1ccc(O)c(O)c1-3 | inactive

SMILES | IC50
Cc1ccccc1OCC(=O)NCC(=O)OCC(=O)c1ccc([N+](=O)[O-])cc1 | inactive
O=C(CN1C(=O)S/C(=C\C=C\c2ccccc2)C1=O)Nc1ccc(C(=O)O)cc1 | inactive
CC12CCC(C/C1=N/O)C2(C)C (stereo unspecified) | inactive
N=C1/C(=C\c2ccc(-c3cccc(C(=O)O)c3)o2)C(=O)N=C2SC=C(c3ccccc3)N12 | inactive
O=C(c1ccc(Cl)cc1)C1CCCN(C(=O)c2csnn2)C1 (stereo unspecified) | inactive
CCOc1cc(/C=C2\NC(=S)N(c3c(C)n(C)n(-c4ccccc4)c3=O)C2=O)ccc1O | 3.07 µM (active)
Oc1ccc(Nc2nc(N3CCCC3)c3ccccc3n2)cc1 | 4.06 µM (active)
COc1cc(SC)ccc1C(=O)N1CCN(c2ccc(O)cc2)CC1 | 5.86 µM (active)
CC1=C(C#N)C(=O)NC(=O)/C1=C/c1ccc(-c2ccc(S(N)(=O)=O)cc2)o1 | inactive
Oc1ccc(/C=N/N=C/c2ccc(O)c(O)c2)cc1O | 2.99 µM (active)
Cc1ccc(C(C)NC(=S)NCc2ccc(F)cc2)cc1C (stereo unspecified) | 33.9 µM (active)
CCOC(=O)c1cc(NC(=O)c2cccnc2)ccn1 | inactive
O=C(NCc1ccccc1)c1onc(CSc2ccc(F)cc2)c1C(=O)NCCCN1CCOCC1 | inactive
Oc1ccc(-c2cn3ccccc3n2)cc1O | 5.62 µM (active)
COc1cccc(NS(=O)(=O)c2ccc3c(c2)C2C=CCC2C(c2ccc(C(=O)O)cc2)N3)c1 (stereo unspecified) | inactive
Nc1ccc(OCCCc2c(N)nc(N)nc2N)cc1 | 6.58 µM (active)
COc1cc2c(cc1OC)-c1cc(Nc3ccc(N(C)C)cc3)nc(=O)n1CC2 | 1.76 µM (active)
On1ccccc1=S | inactive
Cc1nn(-c2cccc(Cl)c2)c2nc(-c3ccco3)cc(C(=O)O)c12 | inactive
CCOc1ccc(/C=C(\C#N)C(=O)NC2CC2)c(OCC)c1 | inactive
O=[N+]([O-])c1c(Nc2cccc(O)c2)cc(Cl)c2nonc12 | inactive
Oc1ccc2c(c1)oc1cc(O)ccc12 | 4.05 µM (active)
COc1cc(/C=N/NC(=O)c2ccncc2)ccc1O | 3.56 µM (active)
CSc1nnc(-c2ccco2)c(-c2ccco2)n1 | inactive

SMILES | IC50
Cc1ccc(C)n1-c1cccc(C(=O)O)c1 | inactive
CN(C)c1ccc(NC(=O)C(=O)C2C(=O)Nc3ccccc32)cc1 (stereo unspecified) | 1.57 µM (active)
O=C1CC(c2ccc(O)c(O)c2)Oc2c1ccc(O)c2O (stereo unspecified) | 13.6 µM (active)
COc1ccc(-c2c(-c3ccc(O)cc3O)n[nH]c2C)cc1OC | 13.2 µM (active)
O=C(O)CN1C(=O)/C(=C\c2cc([N+](=O)[O-])ccc2OCc2ccccc2Cl)SC1=S | inactive
O=C(CC(=O)N/N=C/c1ccc(O)cc1)N/N=C/c1ccc(O)cc1 | 1.98 µM (active)
CC(=O)N1CC[n+]2c(-c3ccc([N+](=O)[O-])cc3)csc21 | inactive
CCOC(=O)c1c(NC(=O)/C=C/C(=O)O)sc(C)c1-c1ccc(Cl)cc1 | inactive
O=S(=O)(O)c1cccc2cccc(Nc3ccccc3)c12 | 19.5 µM (active)
O=c1nc2s/c(=C\c3ccco3)c(=O)n2nc1Cc1ccccc1 | inactive
C#CCOCCOCCOCCNc1nc(N2CCN(C(=O)CCCCCCCCCCNC(=O)[C@H]([C@@H](C)CC)n3cc(CCCCN=C(N)N)nn3)CC2)nc(N2CCN(C(=O)CCCCCCCCCCNC(=O)[C@H](CCCN=C(N)N)n3cc(C[C@@H](C)CC)nn3)CC2)n1 | inactive
CC(NC(=O)Nc1ccc(O)cc1)(C(F)(F)F)C(F)(F)F | 6.77 µM (active)
O=C(/C=C/c1ccc(Br)o1)NCc1ccccc1 | inactive
O=C(Nc1ccc(O)cc1)/C(=C\c1cccs1)NC(=O)c1ccccc1 | 8.43 µM (active)
O=C1ON=C(c2ccccc2)/C1=C/c1ccc(O)c(O)c1 | 7.26 µM (active)
Cc1cc(C)c2c(c1)NC(C(=O)O)C1CC=CC21 (stereo unspecified) | inactive
COC/C=C/C1=CC2=CC(=O)C(C)(OC(=O)c3cnc4ccccc4n3)C(=O)C2=CO1 (stereo unspecified) | inactive
O=C(O)CN1C(=O)/C(=C/c2ccc(N3CCCCC3)o2)SC1=S | 38.4 µM (active)
O=C(NC(=S)Nc1cccc(S(=O)(=O)NC2=NCCC2)c1)c1cc(-c2ccco2)nc2ccccc12 | inactive
CCN(CC)CCCCN1c2ccccc2Sc2ccccc21 | 6.81 µM (active)
CN(C)c1ccc(NC(N)=S)cc1 | 3.1 µM (active)
COc1ccc(NC2CCCN(C(=O)c3cccc(C(F)(F)F)c3)C2)cc1OC (stereo unspecified) | 12 µM (active)
CCc1ccc2cccc3c2c1N=CN3C | 8.65 µM (active)
Cc1ccc2c(c1)C(c1ccccc1)N(C(=O)c1ccc(S(=O)(=O)N3CCOCC3)cc1)CC(=O)N2 (stereo unspecified) | inactive

SMILES | IC50
NC(=O)[C@@H]1CCCCNc2c(I)cc([N+](=O)[O-])cc2C(=O)N[C@@H](CCC(=O)O)C(=O)N[C@@H](CO)C(=O)N1 | inactive
CCOC(=O)c1c(NC(=O)/C=C/C(=O)O)sc(C)c1-c1ccc(C(C)(C)C)cc1 | inactive
COc1cc(/C=N/NC(=O)c2ccc3c(c2)OCCO3)cc(Cl)c1O | 6.64 µM (active)
COc1cccc(C(=O)Nc2ccc3c(c2)n(C)c(=O)n3C)c1 | 12.6 µM (active)
O=C(O)COc1ccccc1C(Nc1cccnc1)c1cc(Cl)c2cccnc2c1O (stereo unspecified) | inactive
Oc1ccc(/C=N/Nc2ccc(C(F)(F)F)cn2)cc1O | 5.59 µM (active)
COc1ccc(S(=O)(=O)c2c(N)n(Cc3ccco3)c3nc4ccccc4nc23)cc1 | inactive
O=C1C(=Cc2ccc(Br)o2)C(=O)c2ccccc21 | inactive
COc1ccc(NC2CCCN(Cc3cccc4cnccc34)C2)cc1OC (stereo unspecified) | 8.39 µM (active)
COc1ccc2[nH]c3c(=O)n(CCCCC(=O)NCCN4CCCC4)c(=S)[nH]c3c2c1 | 6.28 µM (active)
COc1ccc(Cc2nc3ccccc3n2CC(=O)N/N=C/c2ccc(O)cc2)cc1OC | 4.33 µM (active)
Cc1nc(SCC(=O)N2CCOCC2)c2ccsc2n1 | inactive
CCOC(=O)c1ccc(NC(=O)CC2NCCNC2=O)cc1 (stereo unspecified) | inactive
COc1ccc(NCCc2ccccn2)cc1 | 2.41 µM (active)
CCn1cc(CN2CCC(n3nccc3NC(=O)c3ccccc3OC)CC2)cn1 | inactive
CCN(CC)c1ccc(NC(=O)CSc2nc3nc(C)cc(C)c3c(=O)[nH]2)cc1 | 6.75 µM (active)
O=C1c2ccccc2C(=O)N1CCc1c[nH]c2ccc(O)cc12 | 7.26 µM (active)
COc1cc(/C(C)=N/NC(=O)Cc2c(C)[nH][nH]c2=O)ccc1O | 3.72 µM (active)
COc1ccc(C(=O)CC(c2ccccc2)C2CCCCC2=O)cc1 (stereo unspecified) | inactive
CCn1c(=O)n(CC)c2cc(N)ccc21 | 4.09 µM (active)
CCOC(=O)NC(=O)C(=CNc1cccc(C)c1)C(=O)NC(=O)OCC | inactive
CCN(CC)c1ccc(NC(=O)c2cccnc2)c(C)c1 | 6.37 µM (active)
CCCCN1Cc2c(nc3cc(-c4ccco4)[nH]n3c2=O)C1=O | 9.07 µM (active)
CC(/C=N/n1c(-c2ccncc2)n[nH]c1=S)=C\c1ccco1 | 44.3 µM (active)
